# KB-3-1 tox: kills parental KB-3-1 adenocarcinoma cells | KB-3-1 viability, CellTiter-Glo ATP luminescence, 72 h | Potency, µM (highest dose often 46.1 µM), usual class: cytotoxic | actives 1.4% (n = 400,000) | AID 1347075; note: potency is the fitted concentration of half-maximal effect; nearly all actives have a fitted effect of over 60% in size
#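 Cells are dispensed, compounds pinned in, plates held at 37 °C for 72 h, then CellTiter-Glo is added and luminescence read after 10 minutes. Cell line: parental KB-3-1 in phenol-red-free DMEM, 10% FBS.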
# IL1B secr inh: blocks inflammasome-driven IL-1 beta release; THP-1 LPS/ATP IL-1B secretion, AlphaLISA, 16 h; active compounds read low; activity change, % at 57.5 µM; actives 4.7% (n = 360,000); AID 743279; in the data active = activity change below about -50%; inconclusive = mostly about -30% to -49%
#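 Secreted IL-1B measured by AlphaLISA bead assay after 16 h compound exposure of THP-1 cells; compounds (final up to 57.5 uM) added 1 h before LPS (250 ng/mL) and ATP (1.25 mM) stimulation; lower signal means less secretion.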
# KB-V1 cytotox: kills drug-selected multidrug resistant KB-V1 cells | AID 1347076 | KB-V1 MDR cells viability, CellTiter-Glo, 72 h | Potency, µM (series often up to 46.1 µM), usual class: cytotoxic | actives 3.4% (n = 400,000); note: potency is the fitted concentration of half-maximal effect; nearly all actives have a fitted effect of over 60% in size
#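 Cytotoxicity toward P-gp-expressing KB-V1 cells was determined as loss of CellTiter-Glo luminescence after 72 h at 37 degrees C. Compounds were tested in quantitative HTS format across a concentration range, with curves fitted to normalized data.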
# HT1080 IDH1KD tx: toxicity to HT-1080 IDH1 knockdown cells (counter line); HT-1080 IDH1 knockdown viability, ATP luminescence, 48 h; Potency, µM (doses to about 46.1 µM), without a hit: top-dose activity, negative = toxicity, hits mostly cytotoxic; actives 2% (n = 360,000); AID 686971;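 note: potency is the fitted concentration of half-maximal effect; 0% = DMSO wells and -100% = cell-free medium wells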
#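 Knockdown cells (IDH1KD HT-1080) received compounds 2 h after plating at 750 cells/well and were kept 48 h at 37 °C in 5% FBS RPMI. A CellTiter-Glo luminescence read gave % activity for curve fitting.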
# HT1080-NT tox: kills 2HG-producing HT-1080-NT fibrosarcoma cells; HT-1080-NT fibrosarcoma viability, CellTiter-Glo ATP luminescence, 48 h; actives 1.6% (n = 360,000); Potency, µM (series often up to 46.1 µM), without a hit: at the top dose activity, negative = less viability, hits mostly cytotoxic; AID 686970;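 note: NT is the 2HG producing partner of a matched IDH1 knockdown line; potency is the fitted concentration of half-maximal effect; 0% = DMSO-treated cells and -100% = media-only wells without cells; nearly all actives have a fitted effect of over 55% in size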
#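 A 48-hour cytotoxicity screen used HT-1080-NT cells plated 2 hours before compound delivery. ATP-based CellTiter-Glo luminescence measured viability, normalized to DMSO and no-cell controls.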
# An asterisk follows results filed as active; i = inactive; u = inconclusive; x = no result given; ! = repeats disagree; [ ] = dose if it differs, or a comment. The list is not random: actives were taken first. Their share in the collection is about 8.8%. Unless noted, calls come from the whole dose curve; as a rule, active = well fitted curve in the direction sought with a large enough effect; inconclusive = small, poorly fitted or top-dose-only effect, or another doubt; inactive = no such curve, though single readings can be large; an effect the other way counts as inactive or inconclusive. Unless noted, % is set by controls: 0 for no effect and ±100 for the full control effect.
SMILES,KB-3-1 tox,IL1B secr inh,KB-V1 cytotox,HT1080 IDH1KD tx,HT1080-NT tox
Fc1ccc(C2CCCCN2Cc2nc(CC3CC3)no2)cc1 (configuration not stated),i,0,i,6%,11%
COc1ccc2nc(SCC(=O)Nc3ccccc3C)[nH]c2c1,i,-3,15µM*,1%,3%
O=C(N/N=C/c1ccc([N+](=O)[O-])cc1)c1ccc(NS(=O)(=O)c2cccs2)cc1,i,-14,i,0%,2%
Cc1ccc(C(=O)Nc2ccccc2C(=O)NCc2ccco2)cc1,i,-16,u,-2%,4%
CC(/C=N/NC(=O)c1ccc(Br)cc1)=C\c1ccccc1,i,-3,i,-27%,-26%
COc1cc(OC)c(OC)cc1/C=C/c1ccc2ccccc2[n+]1C,13µM*,x,i,x,x
C=C(C)COc1ccc(-c2n[nH]c(C)c2-c2ccc(OC)c(OC)c2)c(O)c1,6.5µM*,4,5.8µM*,1.5µM*,4.1µM*
O=C(c1ccc(Cn2c(=S)[nH]c3ccccc3c2=O)cc1)N1CCN(c2ccccn2)CC1,i,u,u,-20%,u
COC(=O)CSc1nccc(C)n1,i,-7,i,-3%,-1%
CC(=O)c1ccc2c(c1)C1C=CCC1C(c1ccncc1)N2 (configuration not stated),u,12,23µM*,-1%,-1%
Nc1c(C(=O)CSc2nc3ccccc3o2)c(=O)[nH]c(=O)n1C1CC1,1.3µM*,4,i,u,-10%
CC(C)OC(=O)CSc1nnc(-c2ccc(O)cc2)n1Cc1ccccc1,i,-17,i,8%,13%
CC(=O)OC1c2ccccc2C(=O)N1Cc1ccccc1 (configuration not stated),i,10,i,1%,12%
Cc1ccc(-n2cc(CN3CCC(O)(c4ccccn4)CC3)c(-c3ccc(F)cc3)n2)cc1,i,-103*,u,u,16µM*
Cn1cc([C@@H]2C[C@H]3CN(Cc4cccc(Cl)c4)C(=O)[C@]34CCCN24)c(-c2ccccc2)n1,i,-80*,i,-24%,-19%
COc1ccc(NC(=O)C2COc3ccccc3O2)cc1S(=O)(=O)N1CCOCC1 (configuration not stated),i,13,13µM*,-1%,1%
Cc1nc(SCC(=O)Nc2ccc3[nH]c(=O)[nH]c3c2)nc(C)c1C,i,-3,i,-4%,-1%
S=C(Nc1ccccc1)N1CCC(Cc2ccccc2)CC1,12µM*,-69*,i,u,u
CCCCC(=O)NC(=S)Nc1ccc(S(=O)(=O)N2CCCC2)cc1,i,0,u,11%,6%
Cn1c(/C=C/c2ccccc2)nc2ccccc2c1=O,u,-2,u,u,u
CC(/C=N/NC(=O)c1ccncc1)=C\c1ccc(C(C)C)cc1,i,-2,10µM*,-22%,-16%
O=C(c1ccc(Oc2ccc(C(F)(F)F)cn2)cc1)N1CCN(c2ccccc2)CC1,u,-10,21µM*,-26%,-14%
Cc1cc(C)cc(NC(=O)/C=C/c2ccc([N+](=O)[O-])s2)c1,6.5µM*,-102*,u,u,u
COc1ccc(C2CC(c3ccc(Cl)cc3)Nc3nc(NC(=O)c4ccco4)nn32)cc1 (configuration not stated),i,-22,i,u,-30%
CCN(CC)CCCC(C)NC(=O)c1ccc(C(F)(F)F)cc1 (configuration not stated),i,-50*,u,-3%,-1%
CCOC(=O)CC(=O)CSc1ccc2nnc(-c3cccc(F)c3)n2n1,i,u,i,u,0%[9.24 µM]
Cc1ccc(F)cc1-c1cc2nc(NCCCN(C)C)n(C)c(=O)c2s1,i,-8,i,15µM*,21µM*
